Among the data in ChEMBL document CHEMBL3988442, “University of Dundee, Small-Polar-MMV Screening Library” (2021) are Percent Effect values, retold here.

What all share (design): scale not given: direction of the effect not stated beside the values
Assay [1] concerns the target Protein translocase subunit SecA (Escherichia coli (strain K12)) (UniProt P10408). The experiment in a line: Assay to Identify E. coli SecA ATPase Inhibitors. The class given is functional. The settings on record: 30 µM.
Assay [2] deals with T1, Ubiquitin-activating enzyme e1, putative (Leishmania donovani (strain BPK282A1)) (UniProt E9BSI1).
T1 sequence (whole entry): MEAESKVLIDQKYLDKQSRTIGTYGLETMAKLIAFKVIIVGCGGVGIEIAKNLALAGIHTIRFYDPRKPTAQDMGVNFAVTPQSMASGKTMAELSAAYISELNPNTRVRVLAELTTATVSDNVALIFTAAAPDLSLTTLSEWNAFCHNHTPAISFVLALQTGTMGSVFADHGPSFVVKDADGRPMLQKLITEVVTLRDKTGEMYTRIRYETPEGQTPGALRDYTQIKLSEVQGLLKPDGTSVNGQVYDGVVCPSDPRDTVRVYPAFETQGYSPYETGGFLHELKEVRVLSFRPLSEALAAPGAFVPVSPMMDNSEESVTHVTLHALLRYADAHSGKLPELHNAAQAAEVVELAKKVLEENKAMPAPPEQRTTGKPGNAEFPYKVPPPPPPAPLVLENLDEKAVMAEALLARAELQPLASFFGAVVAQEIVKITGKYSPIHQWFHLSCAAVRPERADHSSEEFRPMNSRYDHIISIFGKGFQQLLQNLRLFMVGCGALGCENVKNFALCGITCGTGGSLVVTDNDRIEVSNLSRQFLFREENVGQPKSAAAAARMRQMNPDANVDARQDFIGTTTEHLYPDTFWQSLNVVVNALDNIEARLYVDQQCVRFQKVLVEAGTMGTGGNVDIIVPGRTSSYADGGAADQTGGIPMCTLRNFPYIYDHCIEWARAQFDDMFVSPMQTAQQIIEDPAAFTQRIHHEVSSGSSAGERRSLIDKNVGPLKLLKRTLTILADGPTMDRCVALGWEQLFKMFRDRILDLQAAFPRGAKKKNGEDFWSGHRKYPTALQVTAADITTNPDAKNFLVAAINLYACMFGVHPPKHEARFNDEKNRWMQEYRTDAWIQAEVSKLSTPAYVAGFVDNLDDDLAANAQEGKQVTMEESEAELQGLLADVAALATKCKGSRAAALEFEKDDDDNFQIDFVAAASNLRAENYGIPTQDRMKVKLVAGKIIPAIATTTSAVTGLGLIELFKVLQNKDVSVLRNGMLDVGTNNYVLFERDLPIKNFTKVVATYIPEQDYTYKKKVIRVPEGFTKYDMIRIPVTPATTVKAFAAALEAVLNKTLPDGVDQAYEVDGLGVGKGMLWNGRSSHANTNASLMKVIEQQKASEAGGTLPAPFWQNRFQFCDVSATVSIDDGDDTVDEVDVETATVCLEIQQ
The experiment in a line: Leishmania donovani Ubiquitin Activating Enzyme (LdE1). The settings on record: 30 µM. The class given is functional.

Assay [3] concerns the target AMP-activated protein kinase, AMPK (Homo sapiens) (UniProt P54646+O43741+P54619+Q9UGJ0+Q9Y478+Q13131+Q9UGI9). Briefly: AMP-dependent Kinase enzyme assay. An in vitro enzyme assay that detects ADP turnover that is directly proportional to AMPK activity. This uses naive AMPK that is activated during the assay with MK-8722. The format is functional. The note with it: 30 µM.

For assay [4], the target named is Sialic acid-binding Ig-like lectin 9 (Homo sapiens) (UniProt Q9Y336). The experiment in a line: Hs-Siglec9 ALPHAscreen SOP 20170721. The note with it: 10 µM.
Sialic acid-binding Ig-like lectin 9 (Homo sapiens), sequence (Q9Y336 whole entry): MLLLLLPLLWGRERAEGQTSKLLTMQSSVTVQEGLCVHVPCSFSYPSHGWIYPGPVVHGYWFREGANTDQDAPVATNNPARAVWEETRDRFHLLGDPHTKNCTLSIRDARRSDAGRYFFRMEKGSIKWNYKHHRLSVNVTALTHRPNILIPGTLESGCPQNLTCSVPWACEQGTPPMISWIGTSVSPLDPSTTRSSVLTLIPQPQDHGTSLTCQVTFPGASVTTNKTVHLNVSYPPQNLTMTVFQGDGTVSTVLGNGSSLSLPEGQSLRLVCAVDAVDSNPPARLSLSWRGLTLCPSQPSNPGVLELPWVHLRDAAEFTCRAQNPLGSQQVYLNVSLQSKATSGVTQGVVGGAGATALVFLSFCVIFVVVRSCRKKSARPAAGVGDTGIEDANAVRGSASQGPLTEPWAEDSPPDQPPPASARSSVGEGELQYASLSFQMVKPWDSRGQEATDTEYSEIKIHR
The subject of assay [5] is Trypanosoma cruzi. The experiment in a line: Trypanosoma cruzi phosphomannomutase and mannose-1-phosphate guanylyltransferase assay. The format is functional. The note with it: 10 µM.
Assay [6] has as its target T2, Arginase-2, mitochondrial (Homo sapiens) (UniProt P78540).
T2 sequence (whole entry): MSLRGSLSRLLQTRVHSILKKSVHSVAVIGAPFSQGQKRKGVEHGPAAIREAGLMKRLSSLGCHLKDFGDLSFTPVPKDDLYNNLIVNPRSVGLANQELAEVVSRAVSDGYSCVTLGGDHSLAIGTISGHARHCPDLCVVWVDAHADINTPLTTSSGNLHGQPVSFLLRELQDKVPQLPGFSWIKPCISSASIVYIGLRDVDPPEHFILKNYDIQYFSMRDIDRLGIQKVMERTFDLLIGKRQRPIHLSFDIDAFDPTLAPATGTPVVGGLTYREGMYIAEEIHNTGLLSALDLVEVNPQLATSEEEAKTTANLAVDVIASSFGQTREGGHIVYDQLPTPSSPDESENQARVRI
Briefly: in vitro enzyme assay to detect the production of urea directly proportional to the activity of Arginase II. Note: in the data most compounds retested in dose-response had high values. The format is functional. The settings on record: 33.3 µM.

Assay [7] deals with T3, Proteasome subunit beta (Trypanosoma cruzi) (UniProt O96673).
T3 sequence (whole entry): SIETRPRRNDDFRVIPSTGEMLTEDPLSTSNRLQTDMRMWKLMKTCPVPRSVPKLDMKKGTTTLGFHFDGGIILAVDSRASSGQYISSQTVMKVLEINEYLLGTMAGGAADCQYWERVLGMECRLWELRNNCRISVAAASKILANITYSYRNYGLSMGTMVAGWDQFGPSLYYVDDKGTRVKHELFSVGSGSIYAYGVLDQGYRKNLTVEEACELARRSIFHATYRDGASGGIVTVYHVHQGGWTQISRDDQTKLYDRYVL
Briefly: Trypanosoma cruzi proteasome chymotrypsin-like activity (TcProtChymo) assay. Note: in the data most compounds retested in dose-response had high values. The settings on record: 9.37 µM. The class given is functional.

Assay [8] is filed under the species Homo sapiens. Briefly: To identify inhibition of the IFN signalling (Jak-Stat) pathway via expression of an eGFP reporter gene under the control of an IFN-stimulated response element (ISRE) containing MxA promoter. The settings on record: 30 µM. The format is functional.
In assay [9] the target is T4, Tyrosyl-tRNA synthetase, putative (Trypanosoma cruzi (strain CL Brener)) (UniProt Q4DSP6).
T4 sequence (whole entry): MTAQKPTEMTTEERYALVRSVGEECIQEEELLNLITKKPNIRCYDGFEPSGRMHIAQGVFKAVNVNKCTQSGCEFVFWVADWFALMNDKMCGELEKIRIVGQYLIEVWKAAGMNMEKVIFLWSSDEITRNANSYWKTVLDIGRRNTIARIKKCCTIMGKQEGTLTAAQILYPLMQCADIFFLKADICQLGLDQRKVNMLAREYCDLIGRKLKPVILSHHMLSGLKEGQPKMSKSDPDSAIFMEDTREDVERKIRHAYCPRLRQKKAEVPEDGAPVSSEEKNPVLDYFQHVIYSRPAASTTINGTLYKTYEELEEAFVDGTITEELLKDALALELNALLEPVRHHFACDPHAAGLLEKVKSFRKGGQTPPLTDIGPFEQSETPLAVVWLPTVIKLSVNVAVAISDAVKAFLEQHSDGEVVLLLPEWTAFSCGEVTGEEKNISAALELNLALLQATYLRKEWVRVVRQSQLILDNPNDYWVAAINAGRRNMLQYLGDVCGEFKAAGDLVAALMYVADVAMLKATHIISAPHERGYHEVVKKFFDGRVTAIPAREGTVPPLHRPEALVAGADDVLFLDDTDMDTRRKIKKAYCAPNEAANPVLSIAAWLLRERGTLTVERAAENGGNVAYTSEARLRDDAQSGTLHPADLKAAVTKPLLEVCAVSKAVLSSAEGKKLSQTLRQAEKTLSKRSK
The experiment in a line: Trypanosoma cruzi tyrosyl tRNA synthetase (TcYRS) _High Tyrosine SOP. Note: in the data most compounds retested in dose-response had high values. The note with it: 30 µM. The class given is functional.

Assay [10] has as its target T4, Tyrosyl-tRNA synthetase, putative (Trypanosoma cruzi (strain CL Brener)). Briefly: Trypanosoma cruzi tyrosyl tRNA synthetase (TcYRS) SOP. The format is functional. The note with it: 30 µM.
Assay [11] addresses Chromo domain-containing protein 1 (Saccharomyces cerevisiae (strain ATCC 204508 / S288c) (Baker's yeast)) (UniProt P32657). Briefly: ScCHD-1 Enzyme Inhibition Assay. Note: in the data most compounds retested in dose-response had high values. The class given is functional. The settings on record: 30 µM.

For some of these results: Potency and affinity values are given separately.

Protein translocase subunit SecA (Escherichia coli (strain K12)), sequence (P10408 whole entry): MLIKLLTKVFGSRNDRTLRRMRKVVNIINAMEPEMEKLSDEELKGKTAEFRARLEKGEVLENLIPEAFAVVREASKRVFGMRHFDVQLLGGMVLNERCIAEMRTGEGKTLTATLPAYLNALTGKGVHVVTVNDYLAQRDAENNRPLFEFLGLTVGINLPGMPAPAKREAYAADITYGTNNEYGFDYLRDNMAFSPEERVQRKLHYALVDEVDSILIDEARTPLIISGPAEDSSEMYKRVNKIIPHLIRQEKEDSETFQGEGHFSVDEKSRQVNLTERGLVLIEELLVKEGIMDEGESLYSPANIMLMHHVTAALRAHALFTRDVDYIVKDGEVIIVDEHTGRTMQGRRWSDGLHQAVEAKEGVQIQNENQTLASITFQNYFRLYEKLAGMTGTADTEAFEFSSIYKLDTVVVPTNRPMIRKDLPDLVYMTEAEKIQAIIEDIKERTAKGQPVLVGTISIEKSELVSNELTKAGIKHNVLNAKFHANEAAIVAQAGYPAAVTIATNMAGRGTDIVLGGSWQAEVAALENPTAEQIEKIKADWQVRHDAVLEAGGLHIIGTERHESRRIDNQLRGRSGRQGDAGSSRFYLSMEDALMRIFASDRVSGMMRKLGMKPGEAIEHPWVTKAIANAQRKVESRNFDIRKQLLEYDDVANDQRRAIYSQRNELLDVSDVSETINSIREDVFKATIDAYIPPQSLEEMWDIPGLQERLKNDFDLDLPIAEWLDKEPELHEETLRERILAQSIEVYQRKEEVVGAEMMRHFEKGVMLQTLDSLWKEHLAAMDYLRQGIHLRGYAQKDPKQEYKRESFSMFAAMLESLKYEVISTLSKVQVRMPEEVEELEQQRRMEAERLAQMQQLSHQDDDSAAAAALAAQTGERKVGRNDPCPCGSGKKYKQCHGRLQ
Chromo domain-containing protein 1 (Saccharomyces cerevisiae (strain ATCC 204508 / S288c) (Baker's yeast)), sequence (P32657 whole entry, the tested form may be a part): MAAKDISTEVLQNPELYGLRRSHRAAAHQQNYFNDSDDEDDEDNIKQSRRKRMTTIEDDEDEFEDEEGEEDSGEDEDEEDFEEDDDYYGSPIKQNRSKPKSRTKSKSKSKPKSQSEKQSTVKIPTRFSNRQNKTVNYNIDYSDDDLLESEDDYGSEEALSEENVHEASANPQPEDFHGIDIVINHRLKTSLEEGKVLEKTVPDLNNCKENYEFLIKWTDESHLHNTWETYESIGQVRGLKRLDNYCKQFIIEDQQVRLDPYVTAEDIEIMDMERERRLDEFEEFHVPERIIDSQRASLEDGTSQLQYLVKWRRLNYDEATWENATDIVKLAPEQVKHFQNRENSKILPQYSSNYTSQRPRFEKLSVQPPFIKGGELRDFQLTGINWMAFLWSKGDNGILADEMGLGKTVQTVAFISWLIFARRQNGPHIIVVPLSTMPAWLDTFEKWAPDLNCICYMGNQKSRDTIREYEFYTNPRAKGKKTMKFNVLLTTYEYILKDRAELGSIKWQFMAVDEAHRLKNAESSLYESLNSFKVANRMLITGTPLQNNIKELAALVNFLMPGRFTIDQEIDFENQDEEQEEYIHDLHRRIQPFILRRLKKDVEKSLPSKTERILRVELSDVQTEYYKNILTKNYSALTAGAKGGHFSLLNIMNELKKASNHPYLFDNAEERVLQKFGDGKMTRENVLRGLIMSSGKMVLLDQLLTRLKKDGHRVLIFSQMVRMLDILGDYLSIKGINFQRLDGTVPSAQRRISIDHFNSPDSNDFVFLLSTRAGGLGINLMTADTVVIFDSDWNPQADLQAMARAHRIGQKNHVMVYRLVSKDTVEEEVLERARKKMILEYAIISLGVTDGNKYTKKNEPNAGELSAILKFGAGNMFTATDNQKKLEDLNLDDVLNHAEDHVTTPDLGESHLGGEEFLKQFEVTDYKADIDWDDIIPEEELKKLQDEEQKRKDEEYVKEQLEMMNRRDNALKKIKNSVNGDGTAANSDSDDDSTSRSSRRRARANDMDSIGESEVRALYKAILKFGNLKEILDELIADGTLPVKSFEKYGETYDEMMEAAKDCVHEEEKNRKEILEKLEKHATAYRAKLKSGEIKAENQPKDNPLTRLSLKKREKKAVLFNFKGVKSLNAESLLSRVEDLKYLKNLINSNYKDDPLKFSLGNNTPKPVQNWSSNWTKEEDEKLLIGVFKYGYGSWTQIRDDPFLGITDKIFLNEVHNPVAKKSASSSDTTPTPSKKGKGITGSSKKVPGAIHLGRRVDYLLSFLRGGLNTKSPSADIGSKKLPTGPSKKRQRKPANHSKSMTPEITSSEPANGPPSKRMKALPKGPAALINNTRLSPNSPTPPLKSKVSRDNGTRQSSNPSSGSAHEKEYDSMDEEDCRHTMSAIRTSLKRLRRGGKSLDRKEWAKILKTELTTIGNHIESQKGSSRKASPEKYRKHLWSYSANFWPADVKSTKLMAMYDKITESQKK

For the compound `CCN1C(=O)CCC12CCCN(Cc1nccs1)CC2` (stereo not drawn), the Percent Effect in assay [1] was -5.45%; in assay [2], 8%; in assay [3] it was 11.7%; in assay [4], 0.513%; in assay [5], 2.56%; in assay [6], -0.699%. In addition, the Percent Effect in [7] is 8.37%; in [8], 9.53%; in assay [9], 7.45%; in [10], 16.7%; in [11], -1.64%.

On to `CN1CCN(C(CNC(=O)CCn2cccn2)c2cccs2)CC1` (stereo not drawn), for which the Percent Effect is 1.81% in assay [1]; -2.67% in assay [2]; -4.22% in [3]; 0.224% in [4]; -3.6% in assay [5]; 4.17% in assay [6]. For the same compound, the Percent Effect in assay [7] worked out at 6.63%; in assay [8] it was 5.37%; in assay [9] it was 2.73%; in [10], 3.7%; in assay [11] it was 2.11%.

`Cc1cc(CN2CCc3nn(C)c(=O)cc3C2)on1`: the Percent Effect in [1] is -2.46%; in assay [2], 12.5%; in assay [3], -228%; in [4] it was -1.88%; in assay [5], -0.0972%; in assay [6], 4.86%. Besides, the Percent Effect in assay [7] was 6.84%; in assay [8], -5.36%; in assay [9], -3.16%; in [10], -7.69%; in assay [11] it was -2.45%.

As for `COc1ccc(CN(C)Cc2nc3c(cnn3C)c(=O)[nH]2)cc1OC`, the Percent Effect in assay [1] is -1.17%; in assay [2] it was 13.9%; in [3], 4.17%; in assay [4], 3.18%; in assay [5] it was -3.18%; in assay [6], 2.8%. In addition, the Percent Effect is 16.5% in assay [7]; 11.6% in [8]; 7.29% in assay [9]; 7.59% in assay [10]; -3.45% in assay [11].

With `O=C(CC1CN(Cc2ccccc2)CCO1)NC1CCCC1` (stereo not drawn), the Percent Effect in [1] is -6.09%; in assay [2], 24.3%; in [3] it was -1.42%; in assay [4], 7.65%; in assay [5], 7.62%; in assay [6], 8.33%. Besides, the Percent Effect in [7] was 7.35%; in [8], 15.4%; in assay [9], 7.92%; in assay [10], 23.2%; in assay [11] it was -6.96%.

On to `COc1cccc(CC2CN(C3CCN(C(C)=O)CC3)CCO2)c1` (stereo not drawn), for which the Percent Effect was -1.38% in assay [1]; -7.79% in [2]; 2.17% in assay [3]; 2.19% in assay [4]; -1.87% in assay [5]; -2.76% in assay [6]. The Percent Effect in [7] is -0.499%; in [8] it was -4.71%; in assay [9] it was 2.15%; in [10] it was 3.7%; in assay [11], 1.6%.

As to `CC(O)CN1CCN(C(=O)c2cc3ccccc3c(=O)[nH]2)CC1` (stereo not drawn), the Percent Effect was -0.781% in [1]; -5.26% in assay [2]; 5.31% in [3]; -2.11% in [4]; -3.41% in assay [5]; -10.7% in assay [6]. Moreover, the Percent Effect in assay [7] was 13.1%; in assay [8] it was -6.84%; in [9] it was 0%; in [10], 2.6%; in assay [11], 12.2%.

For the compound `Cc1ccc(O)c(CNC2CCc3nc(C(C)C)nn3C2)n1` (stereo not drawn), the Percent Effect in assay [1] is -9.46%; in assay [2], 13.2%; in assay [3], 2.66%; in [4] it was 6.11%; in assay [5] it was 3.02%; in assay [6], -5.92%. Moreover, the Percent Effect in assay [7] was 8.15%; in [8] it was -5.66%; in assay [9], 1.06%; in assay [10], 10.4%; in assay [11], -14.7%.
